Assay results taken from PubChem BioAssay (Tox21).
Results filed as inconclusive are left out. Calls of active or inactive are those of the source. Calls follow the shape of the full dose curve.

molecular target: Acetylcholinesterase (Homo sapiens) (UniProt P22303); experiment: Acetylcholinesterase (AChE) small molecule antagonists: colormetric cell-based qHTS assay (AID 1347395); details: SH-SY5Y cells AChE activity, colorimetric (Ellman); series mostly up to 115 µM; activity, negative = inhibition: at the top concentration; also: nearly all actives have a fitted effect of over 30% in size
Sequence (P22303 whole entry, looked up): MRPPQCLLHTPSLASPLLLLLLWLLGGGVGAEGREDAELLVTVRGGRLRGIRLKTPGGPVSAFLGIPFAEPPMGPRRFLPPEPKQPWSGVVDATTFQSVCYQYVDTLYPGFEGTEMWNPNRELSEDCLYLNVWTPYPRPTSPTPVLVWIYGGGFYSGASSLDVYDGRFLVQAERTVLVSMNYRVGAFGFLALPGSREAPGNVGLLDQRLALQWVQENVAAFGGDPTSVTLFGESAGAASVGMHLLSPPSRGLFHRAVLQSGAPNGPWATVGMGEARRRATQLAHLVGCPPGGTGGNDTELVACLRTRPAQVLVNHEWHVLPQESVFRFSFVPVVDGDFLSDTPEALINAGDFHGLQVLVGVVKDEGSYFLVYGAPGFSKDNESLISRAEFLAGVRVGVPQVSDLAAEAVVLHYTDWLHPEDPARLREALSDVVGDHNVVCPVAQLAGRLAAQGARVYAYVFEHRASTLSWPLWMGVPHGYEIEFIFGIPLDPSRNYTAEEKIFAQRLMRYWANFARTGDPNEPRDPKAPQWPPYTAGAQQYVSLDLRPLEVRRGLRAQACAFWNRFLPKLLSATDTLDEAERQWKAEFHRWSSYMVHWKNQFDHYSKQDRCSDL
Excerpt: National Center for Advancing Translational Sciences [NCATS]
Division of Preclinical Innovation [DPI]
U.S. Environmental Protection Agency [EPA]
National Institutes of Environmental Health Sciences [NIEHS]
National Toxicology Program [NTP]
U.S. Food and Drug Administration [FDA]
Acetylcholinesterase (AChE) is the primary cholinesterase in the body that hydrolyzes a key neurotransmitter, acetylcholine. Inhibition of AChE activity can lead to neurotoxicity. The known inhibitors include organophosphorous pesticides (OP), chemical warfare agents, drugs, and various phytochemicals.
A homogenous cell-based assay using the Amplite Colormetric acetylcholinesterase assay kit (AAT Bioquest, Sunnyvale, CA) was used to evaluate the chemicals in the Tox21 10K library that inhibit AChE activity. The assay uses 5, 5-dithiobis-(2-nitrobenzoic acid) (DTNB) to quantify the thiocholine produced from the hydrolysis of acetylthiocholine by AChE from the SH-SY5Y cells.
Tox21 Assay Protocol Summary:
For the cell-based AChE assay, 2,000 SH-SY5Y cells in 4 uL/well were dispensed into black, clear-bottom 1536-well plates using a Multidrop Combi dispenser (Thermo Scientific, MA). The assay plates were incubated overnight at 37 C to allow cells to attach to the wells, followed by the transfer of 23 nL of compound or DMSO (vehicle control) by a Pintool Station (Wako Automation, CA). The plates were incubated for 30 min at 37 C and 5% CO2, followed by the addition of 4 uL of detection cocktail solution (DTNB, acetylthiocholine) into each well using a Flying Reagent Dispenser (Beckman Coulter, CA) and then 90 min incubation at 37 C.
% is scaled to controls: 0 for no effect and ±100 for the full control effect; potency is read from the fitted curve at half-maximal effect.

Question: With `Nc1ccc(C(=O)NCC(=O)O)cc1` as the compound, how does the “activity, negative = inhibition” value read?
Answer: The value was 3.45% [at 52.9 µM] (inactive).

Question: With `CCCCCCCCCCCCCCCCCC[N+](C)(C)C` as the compound, how does the “activity, negative = inhibition” value read?
Answer: Its value is 1.74% (inactive).

Question: How did the “activity, negative = inhibition” value turn out when `CN(C(=O)C(Cl)Cl)c1ccc(OC(=O)c2ccco2)cc1` was run?
Answer: Its value is -1.78% [at 52.9 µM] (inactive).

Question: For `CC1(C)[C@@H](O)CC[C@]2(C)[C@H]3C(=O)C=C4[C@@H]5C[C@@](C)(C(=O)O)CC[C@]5(C)CC[C@@]4(C)[C@]3(C)CC[C@@H]12`, which “activity, negative = inhibition” value is on record?
Answer: Its value is 0.818% (inactive).

Question: `C1=COCCC1` was tested. Which “activity, negative = inhibition” value did it give?
Answer: The value was -1.11% (inactive).

Question: How did the “activity, negative = inhibition” value turn out when `CCC(=O)OCc1ccc(OC)cc1` was run?
Answer: Its value is 1.41% (inactive).

Question: Which “activity, negative = inhibition” value does the source give for `CC1OCCC1=O` (stereo not given) here?
Answer: The value was -0.403% (inactive).

Question: Which “activity, negative = inhibition” value does the source give for `CC(C)(C)NCC(O)COc1cccc2c1C[C@H](O)[C@H](O)C2` (stereo not given in full) here?
Answer: Its value is 0.164% [at 52.9 µM] (inactive).

Question: With `CC(=O)SCC(CC(=O)c1ccc(C)cc1)C(=O)O` (stereo not given) as the compound, how does the “activity, negative = inhibition” value read?
Answer: The value was 0.0881% [at 52.9 µM] (inactive).

Question: For `CC(=O)c1ccc2c(c1)N(CCCN1CCC(CCO)CC1)c1ccccc1S2`, which Potency is on record?
Answer: Its Potency is 38.9 µM (active).

Question: With `N[C@@H](CSCCCO)C(=O)O` as the compound, how does the activity, negative = inhibition read?
Answer: The activity, negative = inhibition was -1.97% [at 23.6 µM] (inactive).

Question: `CN(CCOc1ccc(NS(C)(=O)=O)cc1)CCc1ccc(NS(C)(=O)=O)cc1` was tested. Which Potency did it give?
Answer: The Potency was 17.4 µM (active).

Question: With `CCN(CC)CCNC(=O)COc1ccc(Cl)cc1` as the compound, how does the “activity, negative = inhibition” value read?
Answer: The value was -7.16% [at 52.9 µM] (inactive).

Question: Which Potency does the source give for `CCN1/C(=C/C=C/c2sc3ccccc3[n+]2CC)Sc2ccccc21` here?
Answer: The Potency was 10.7 µM (active).

Question: For `CC1(C)S[C@@H]2[C@H](NC(=O)C(c3ccccc3)S(=O)(=O)O)C(=O)N2[C@H]1C(=O)O` (stereo not given in full), which “activity, negative = inhibition” value is on record?
Answer: Its value is -1.94% [at 52.9 µM] (inactive).

Question: With `CN1C(C)(C)CCCC1(C)C` as the compound, how does the “activity, negative = inhibition” value read?
Answer: The value was 0.793% [at 52.9 µM] (inactive).

Question: Which Potency does the source give for `O=S1(=O)CC(Cl)(Cl)C(Cl)(Cl)C1` here?
Answer: The Potency was 71 µM (active).

Question: `CC(CO)(CO)[N+](=O)[O-]` was tested. Which “activity, negative = inhibition” value did it give?
Answer: Its value is 1.47% (inactive).

Question: Which “activity, negative = inhibition” value does the source give for `COc1ccccc1N1CCN(CCCNc2cc(=O)n(C)c(=O)n2C)CC1` here?
Answer: The value was -1.14% [at 52.9 µM] (inactive).

Question: Which “activity, negative = inhibition” value does the source give for `COC(=O)CC(C)=O` here?
Answer: The value was -1.02% (inactive).

Question: With `CCC(C)(CCC(C)C)C(=O)O` (stereo not given) as the compound, how does the “activity, negative = inhibition” value read?
Answer: The value was 5.51% (inactive).

Question: With `CCOC(=O)C(C)O` (stereo not given) as the compound, how does the “activity, negative = inhibition” value read?
Answer: Its value is 4.58% (inactive).

Question: With `CCCCCCOC(=O)c1ccccc1` as the compound, how does the “activity, negative = inhibition” value read?
Answer: The value was -3.15% (inactive).

Question: Which “activity, negative = inhibition” value does the source give for `CC[N+](CC)(CC)CCOC(=O)C(C1CCCC1)C1CCCC1` here?
Answer: The value was -0.769% [at 52.9 µM] (inactive).

Question: With `Nc1ccn(C2CO[C@H](CO)O2)c(=O)n1` (stereo not given in full) as the compound, how does the “activity, negative = inhibition” value read?
Answer: Its value is -0.111% [at 52.9 µM] (inactive).

Question: How did the “activity, negative = inhibition” value turn out when `CCCOc1ccc2c(c1)CC[C@@H]1[C@@H]2CC[C@]2(C)C(OC)CC[C@@H]12` (stereo not given in full) was run?
Answer: Its value is 1.16% [at 52.9 µM] (inactive).

Question: How did the “activity, negative = inhibition” value turn out when `C=CCOCC(O)CS(=O)(=O)O` (stereo not given) was run?
Answer: The value was 1.22% (inactive).

Question: With `OCCCC1CCCCC1` as the compound, how does the “activity, negative = inhibition” value read?
Answer: The value was 2.4% (inactive).

Question: `CCCCCCOC(=O)NC(=N)c1ccc(NCc2nc3cc(C(=O)N(CCC(=O)OCC)c4ccccn4)ccc3n2C)cc1` was tested. Which “activity, negative = inhibition” value did it give?
Answer: The value was 2.25% [at 52.9 µM] (inactive).

Question: With `COc1ccc([C@@H]2Sc3ccccc3NC(=O)[C@@H]2O)cc1` as the compound, how does the “activity, negative = inhibition” value read?
Answer: Its value is 0.475% [at 52.9 µM] (inactive).

Question: With `NC1[C@H]2CN(c3nc4c(cc3F)c(=O)c(C(=O)O)cn4-c3ccc(F)cc3F)C[C@@H]12` (stereo not given in full) as the compound, how does the outcome read?
Answer: The outcome was “inactive”.

Question: For `CCC(CO)(CO)COCC(CC)(CO)CO`, which “activity, negative = inhibition” value is on record?
Answer: Its value is 2.23% (inactive).

Question: Which outcome does the source give for `C[C@H](N)C(=O)N[C@@H](C)C(=O)NC1[C@H]2CN(c3nc4c(cc3F)c(=O)c(C(=O)O)cn4-c3ccc(F)cc3F)C[C@@H]12` (stereo not given in full) here?
Answer: Its outcome is “inactive”.

Question: Which “activity, negative = inhibition” value does the source give for `O=C1c2ccccc2C(=O)c2c(Cl)cccc21` here?
Answer: Its value is -4.88% [at 52.9 µM] (inactive).

Question: Which “activity, negative = inhibition” value does the source give for `C=C(C)C(=O)NCCCN(C)C` here?
Answer: Its value is -2.84% (inactive).

Question: How did the “activity, negative = inhibition” value turn out when `CC1CCc2c(N3CCC(O)CC3)c(F)cc3c(=O)c(C(=O)O)cn1c23` (stereo not given) was run?
Answer: The value was 0.0881% [at 52.9 µM] (inactive).

Question: For `Oc1c(Cl)cc(Cl)c(Cl)c1Cc1c(O)c(Cl)cc(Cl)c1Cl`, which “activity, negative = inhibition” value is on record?
Answer: The value was -0.781% [at 52.9 µM] (inactive).

Question: For `Nc1ccc(F)cc1F`, which “activity, negative = inhibition” value is on record?
Answer: The value was 3.42% (inactive).

Question: How did the “activity, negative = inhibition” value turn out when `CC(=O)Oc1cc2c(s1)CCN(C(C(=O)C1CC1)c1ccccc1F)C2` (stereo not given) was run?
Answer: Its value is -14% [at 52.9 µM] (inactive).

Question: With `Cc1[nH]cnc1-c1ccc(Cl)cc1` as the compound, how does the “activity, negative = inhibition” value read?
Answer: The value was 1.74% [at 52.9 µM] (inactive).
